Source: PubChem BioAssay AID449762 (Southern Research Specialized Biocontainment Screening …, 2010)
Screen size: about 330,000 compounds; about 1,900 (0.58%) were called active. Another 4% or so got no clear call; they are omitted. Rule as the data show it: inconclusive = inhibition above about 70% without an active follow-up result; inactive = below that. These entries were drawn from the full list. Potency and affinity values are given separately.

Experiment: M. tuberculosis growth inhibition, HTS (AID 449762);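 also: bacterial growth assessed after seven days of incubation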
Settings: M. tuberculosis H37Rv growth inhibition, 7H9 media; at 25 µM; stronger effect = higher value

SMILES | inhibition
O=C(O)C1(P(=O)(c2ccccc2)c2ccccc2)CCCC1 | 0.37% (inactive)
CN(C)CCCNC(=S)N(CCCO)Cc1cc2cc3c(cc2[nH]c1=O)OCO3 | 4.05% (inactive)
COc1cc(C(CCN2CCCC2)c2c(OC)cc(OC)c3c(-c4ccccc4)cc(=O)oc23)cc(OC)c1OC (stereo not drawn) | 56.2% (inactive)
COc1ccc(C(CCN2CCN(c3ccccc3)CC2)c2c(OC)cc(OC)c3c(-c4ccccc4)cc(=O)oc23)cc1 (stereo not drawn) | -5.41% (inactive)
COc1ccc(N2C(=O)NC(NS(=O)(=O)c3ccccc3)(C(F)(F)F)C2=O)cc1 (stereo not drawn) | -5.61% (inactive)
CNC(=O)COC(=O)c1cc(=O)[nH]c2ccccc12 | -5.4% (inactive)
Cc1c2cnn(CC(=O)Nc3cccc(C(F)(F)F)c3)c(=O)c2c(C)n1Cc1ccccc1F | -1.26% (inactive)
O=C(CN1C(=O)COc2ccccc21)N1CCCC1 | -0.99% (inactive)
O=C(CN1CCOc2ccccc21)N1CCCC1 | -8.18% (inactive)
CC(C)c1ccc(NC2CCCN(C(=O)CCN3CCOCC3)C2)cc1 (stereo not drawn) | 7.93% (inactive)
O=C(Nc1nc(-c2cc(Cl)sc2Cl)cs1)c1ccccc1 | -8.95% (inactive)
O=C(Nc1nc(-c2cc(Cl)sc2Cl)cs1)c1ccc(Br)s1 | 1.67% (inactive)
CCC1CCCCN1C(=O)c1noc(C(C)C)c1[N+](=O)[O-] (stereo not drawn) | 3.49% (inactive)
CC12CC3(C)CC(C)(C1)CC(C(N)=O)(C2)C3 | -0.48% (inactive)
COc1ccccc1NC(=O)CSCc1cc(=O)n2ccsc2n1 | 3.56% (inactive)
Cc1ccc(C(C)C)c(OCC(O)CNC2CCCC2)c1 (stereo not drawn) | 9.04% (inactive)
CCN(CCNCC(O)COCc1ccc(Cl)cc1)c1cccc(C)c1 (stereo not drawn) | 57% (inactive)
Cc1ccc(S(=O)(=O)Cc2ccc(C(=O)NCCCN3CCN(C)CC3)o2)cc1 | -20.7% (inactive)
O=C(Cn1c2ccc(F)cc2c2nc3n(c(=O)c21)CCS3)N1CCCC1 | -4.92% (inactive)
CCN(CC)S(=O)(=O)c1cccc(-c2csc(C)n2)c1 | -1.32% (inactive)
COc1cc(/C=N\Nc2nncn2N)ccc1OC(C)=O | -2.67% (inactive)
COc1ccc(/C=N/Nc2nnc(C)n2N)cc1OC | 54.6% (inactive)
Cc1cccc(C)c1-n1nnnc1SCSc1nnnn1-c1c(C)cccc1C | -0.17% (inactive)
Cc1ccc(C)c(N2C(=O)CC(N3CCN(Cc4ccc5c(c4)OCO5)CC3)C2=O)c1 (stereo not drawn) | -6.64% (inactive)

SMILES | inhibition
O=c1/c(=C\c2ccc(O)cc2)sc2nc(-c3ccccc3)c(-c3ccccc3)n12 | -4.61% (inactive)
CCOC(=O)C1=C(C)N=c2s/c(=C\c3ccc(OCC(=O)O)cc3)c(=O)n2C1c1ccccc1 (stereo not drawn) | -2.68% (inactive)
COc1cccc(CN(C)C(=O)/C=C/c2ccc(S(=O)(=O)N3CCCCCC3)cc2)c1 | 4.38% (inactive)
Cc1cc(=O)oc2ccc(OCC(=O)N3CCc4ccccc43)cc12 | -7.76% (inactive)
Cc1cc(=O)[nH]c(N=N/C(=N/Nc2ccccc2C)c2ccccc2)n1 | 68.7% (inactive)
COc1ccc(N/C(N)=N/c2nc(C)cc(=O)[nH]2)cc1 | 4.61% (inactive)
Oc1ccc(/C=N/Nc2ccc(Cl)nn2)c(O)c1O | -6.06% (inactive)
CCOc1ccccc1/C=N/Nc1ccc(Cl)nn1 | 13.2% (inactive)
C/C(=N\NC(N)=O)c1ccc(Cl)s1 | -8.77% (inactive)
C/C(=N\NC(=S)NCc1ccccc1)c1ccc(Cl)s1 | -0.65% (inactive)
Cc1cccc(N(C)S(=O)(=O)c2c(C)noc2C)c1 | 2.4% (inactive)
C/C(CC(=O)Nc1ccccn1)=N\NC(=O)c1ccccc1O | -3.57% (inactive)
O=C(Nc1ccc2oc(-c3cccc4ccccc34)nc2c1)c1ncn[nH]1 | 9.87% (inactive)
O=C(Nc1ccc2oc(-c3ccc(Cl)c(Cl)c3)nc2c1)c1ncn[nH]1 | 50.6% (inactive)
CC(=O)N(C(C)=O)c1c(C#N)c(C)n(-c2ccccc2)c1C(=O)c1ccccc1 | -0.27% (inactive)
CCCC(=O)c1ccc(-c2ccccc2)cc1 | 1.42% (inactive)
Cc1ccc2nc(NC(=O)CN3C(=O)NC4(CCCCC4)C3=O)sc2c1 | 5.87% (inactive)
COc1ccccc1NS(=O)(=O)c1cc(C(=O)NCCC(C)C)ccc1F | 16.6% (inactive)
CCOC(=O)c1nc2sc3c(c2c(=O)[nH]1)CCCC3 | 2.32% (inactive)
CC(C)CCOCc1nc2sc3c(c2c(=O)[nH]1)CCC(C)C3 (stereo not drawn) | -5.2% (inactive)
COC(=O)C1CCN(c2nc3ccccc3nc2C(C#N)C(=O)OCC(C)C)CC1 (stereo not drawn) | -4.17% (inactive)
COc1ccccc1NS(=O)(=O)c1cccc(NC(=O)C2CC2)c1 | -4.5% (inactive)
O=[N+]([O-])c1ccc(OS(=O)(=O)Cc2ccccc2)cc1 | 4.45% (inactive)
COc1cc(OC)c(C#N)c(S(=O)(=O)Cc2ccccc2)c1 | -8.56% (inactive)

SMILES | inhibition
O=C(CS(=O)(=O)c1cn(CC(=O)N2CCCC2)c2ccccc12)Nc1ccccc1F | 2.67% (inactive)
Cc1c(C(c2ccc(F)cc2)c2c(C)n(C)n(-c3ccccc3)c2=O)c(=O)n(-c2ccccc2)n1C | 5.49% (inactive)
COc1ccc(-c2csc(NC(CO)c3nc4ccccc4n3Cc3ccc(C)cc3)n2)cc1 (stereo not drawn) | 25.6% (inactive)
OCCOCCn1c(C(CO)Nc2nc(-c3ccc(F)cc3)cs2)nc2ccccc21 (stereo not drawn) | 6.37% (inactive)
Cc1ccc(NCc2nc(SCC(=O)Nc3ccccc3)n[nH]2)cc1 | -2.62% (inactive)
COc1ccc(NC(=O)C(C)NS(=O)(=O)c2ccccc2)cc1Cl (stereo not drawn) | -8.72% (inactive)
COc1ccc(NC(=O)C(C)NS(=O)(=O)c2ccc(NC(C)=O)cc2)cc1Cl (stereo not drawn) | -1.73% (inactive)
COc1ccc(CCN=C(N)NS(=O)(=O)c2ccc(C)cc2)cc1OC | -1.62% (inactive)
Cc1ccccc1C1c2[nH]c3ccccc3c2CCN1C(=O)c1ccc(=O)n(C)n1 (stereo not drawn) | 53.9% (inactive)
CCc1ccc(C2c3[nH]c4ccccc4c3CCN2C(=O)c2cc[n+]([O-])cc2)cc1 (stereo not drawn) | -3.85% (inactive)
COc1cc(N/C=C(\C(C)=O)c2ccccc2)cc(OC)c1 | 4.79% (inactive)
O=C(Nc1ccc(OCc2ccccc2)cc1)c1ccccc1 | -2.87% (inactive)
COc1ccc(CCNCC(=O)Nc2ccc(OC(F)F)cc2)cc1 | -4.99% (inactive)
CCCCC1CCC(C(=O)N(CCCC)c2c(N)n(CCCC)c(=O)[nH]c2=O)CC1 (stereo not drawn) | -9.54% (inactive)
Clc1nc(CN2CCOCC2)nc2sc3c(c12)CCC3 | 6.4% (inactive)
CC1CCc2c(sc3nc(CN4CCOCC4)nc(N4CCc5ccccc5C4)c23)C1 (stereo not drawn) | 6.42% (inactive)
CCc1ccccc1Nc1nc(N)nc(CSCC(=O)c2cc(C)n(C)c2C)n1 | -11.5% (inactive)
O=C(NCCCc1ccc(F)cc1)C1CCC(=O)N(CCCN2CCCC2=O)C1 (stereo not drawn) | 11.4% (inactive)
O=C1CC(Sc2nnc(-c3ccccc3)o2)C(=O)N1c1ccccc1 (stereo not drawn) | -3.28% (inactive)
O=C1OCCC1Sc1nnc(-c2ccccc2)o1 (stereo not drawn) | -4.39% (inactive)
COc1ccccc1OCC(=O)Nc1ccc(S(=O)(=O)N2CCOCC2)cc1 | -3.94% (inactive)
CCCCn1c(=O)[nH]c(=O)c2c1nc(-c1ccsc1)n2Cc1ccccc1 | 7.19% (inactive)
CCC(=O)Nc1ccc(C2=Nn3c(nnc3C(C)C)SC2)cc1 | 9.12% (inactive)
CC(C)c1nnc2n1N=C(c1ccc(Cl)cc1)CS2 | 45.3% (inactive)

SMILES | inhibition
Cc1ccc(CN2CCSc3ccc(C(=O)NCC4CCCO4)cc32)cc1 (stereo not drawn) | -1.08% (inactive)
Nc1ccc(Nc2ccc([N+](=O)[O-])cc2[N+](=O)[O-])cc1 | 4.35% (inactive)
Nc1cc([N+](=O)[O-])ccc1Nc1ccccc1 | 2.95% (inactive)
COc1ccc2sc(-c3ccc(S(C)(=O)=O)cc3)c(C(=O)NCCc3c[nH]c4ccccc34)c2c1 | 0.16% (inactive)
CN1C(=O)N(C)C(=O)C2(Cc3cc(N)ccc3N3CCN(c4ccccc4F)CC32)C1=O (stereo not drawn) | -0.78% (inactive)
CN(C(=S)NC(=O)c1ccccc1)C1CCCCC1 | 60.5% (inactive)
Cc1ccc(C(=O)NC(=S)N(C)C2CCCCC2)cc1 | 62.7% (inactive)
O=C(NCc1ccc2c(c1)OCO2)C1CCC(CNS(=O)(=O)c2ccc(Cl)cc2)CC1 (stereo not drawn) | -12% (inactive)
O=C(CN1C(=O)NC2(CCCC2)C1=O)N1CCN(S(=O)(=O)c2ccc(Cl)c(C(F)(F)F)c2)CC1 | -1.26% (inactive)
Brc1ccc2[nH]cc(/C=N/N3CCCCC3)c2c1 | -3.65% (inactive)
CC1CCCC(C)N1/N=C/c1cccc(Br)c1 (stereo not drawn) | 2.02% (inactive)
CCCCNS(=O)(=O)c1ccc(OC)c2ncccc12 | -7.49% (inactive)
COc1cc(NC(=O)c2ccc3snnc3c2)cc(OC)c1 | -2.63% (inactive)
C[C@H](NC(=O)c1cc2c(cn1)[nH]c1ccccc12)C(=O)O | 61.1% (inactive)
COC(=O)[C@H](C)NC(=O)c1cc2c(cn1)[nH]c1ccccc12 | 25.1% (inactive)
Cc1cc(C)c2nc(-c3ccccn3)cc(C(=O)NCCc3ccc(S(N)(=O)=O)cc3)c2c1 | 2.93% (inactive)
NS(=O)(=O)c1ccc(NC(=O)CSC2=NC(=O)C(c3ccccc3)C(=O)N2)cc1 (stereo not drawn) | -4.16% (inactive)
O=C(CSC1=NC(=O)C(c2ccccc2)C(=O)N1)Nc1cccc(Cl)c1 (stereo not drawn) | -1.6% (inactive)
CC1CC(NC(=O)CC#N)CC(C)(C)C1 (stereo not drawn) | -2.07% (inactive)
CCNC(=O)CC1C(=O)N(c2ccc(C)cc2)C(=O)N1CCc1sccc1C (stereo not drawn) | -0.52% (inactive)
COc1ccc(OC)c(N(CC(=O)Nc2ccccc2)S(=O)(=O)c2ccccc2)c1 | -0.48% (inactive)
